Peg3 prom inh: Peg3 promoter-driven luciferase inhibitors, primary screen, cell-based, HeLa, luciferase luminescence; HeLa PEG-Prom luciferase reporter, overnight; inhibition, % at 20 µM; 360,000 tested, 1.7% active; AID 588405, 2011;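 active = inhibition of at least 50% at 20 µM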
HIF-2a block: HIF-2a reporter inhibitors, primary screen, luminescence, 786-0 RCC cells. 786-0 RCC cells HIF-2a reporter, luciferase luminescence, overnight. inhibition, % at 18.8 µM. 360,000 tested, 0.72% active. AID 624352, 2012;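 active = inhibition of the luminescence signal of 40% or more relative to plate controls, in a single-dose primary screen at 18.75 µM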
CHOP inhibitor: inhibitors of CHOP promoter induction, primary screen, cell-based, unfolded protein response, luciferase reporter; CHO-K1 CHOP-promoter luciferase, tunicamycin-induced, 15-18 h; inhibition, % at 10 µM; 220,000 tested, 3.8% active; AID 2732, 2010;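 active = compounds that reduced the stress-induced luciferase reporter signal by more than about 70% of percent inhibition, limit read from the data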
KKLEB cytotox: cytotoxicity in KKLEB CF airway cells, primary screen, cytotoxicity control for CF NF-kB inhibitor project, cell-based, uHTS, fluorescence assay plates. KKLEB CF airway cells viability, ATPlite luminescence, overnight; active compounds read low; cells stimulated with P. aeruginosa culture filtrate. activity change (cytotoxicity), % at 5 µM. 360,000 tested, 0.36% active;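 active = corrected activity change at or below -50% at 5 µM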
TRPM1 prom inh: inhibitors of MITF-dependent TRPM1 promoter reporter, primary screen, cell-based, SK-MEL-5, single point, luciferase. AID 488899, 2010. inhibition, % at 12.5 µM. 330,000 tested, 0.83% active. SK-MEL-5 TRPM1 promoter luciferase, 24 h;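 active = mean inhibition across replicates of 60% or more, whatever share of single replicates reaches that level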
CF NFkB inh: inhibitors of PAF-induced NF-kB signaling, primary screen, cell-based, GFP fluorescence, uHTS; KKLEB NF-kB-GFP reporter, GFP fluorescence overnight; 360,000 tested, 0.86% active; AID 588850, 2011; inhibition, % at 5 µM;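 active = at least 50% inhibition at 5 µM, scaled per plate between neutral and stimulator controls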;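 also: PAF is a Pseudomonas aeruginosa culture filtrate used as stimulus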
Large screens that a line does not name were inactive. Shown are actives, neighbours in structure and some others; about 4.3% of the full set was active somewhere.

N=c1c2c(ncn1Cc1ccco1)Oc1cc(O)ccc1C2c1ccccc1 (stereo unspecified)	none
CCc1nc2c(OCCn3cccc3)cccn2c1N(C)C(=O)c1ccc(OC)cc1	none (no result: CHOP inhibitor, TRPM1 prom inh)
Cn1cc(CN2CCCC(C(=O)Nc3cccc(-c4cc5ccccc5[nH]4)c3)C2)cn1 (stereo unspecified)	Peg3 prom inh 56 (no result: CHOP inhibitor)
O=S(=O)(c1ccc(NC(=S)NN=Cc2ccccc2O)cc1)N1CCCCC1	none (no result: CHOP inhibitor)
O=[N+]([O-])c1ccccc1-c1cc(-c2cc(Cl)ccc2O)n[nH]1	CHOP inhibitor 77
CCCN(CCC)c1nc(-c2ccccn2)nc2ccccc12	Peg3 prom inh 52 (no result: CHOP inhibitor)
CC1(C(=O)Nc2cccc3cccnc23)CCN1Cc1ccccc1OC(F)F (stereo unspecified)	none (no result: CHOP inhibitor, TRPM1 prom inh)
Cc1cccc(NC(=S)NC(=O)CCc2ccccc2)c1C	CHOP inhibitor 75
Cc1cc(SCC(=O)c2cccc([N+](=O)[O-])c2)nc(=O)[nH]1	none (no result: CHOP inhibitor)
COC(=O)Cc1ccc(NC(=S)Nc2ccccn2)cc1	CHOP inhibitor 73
O=C(OCc1ccccc1)N(CCCCN(CCCNCc1ccccc1)C(=O)OCc1ccccc1)CCCNCc1ccccc1	Peg3 prom inh 108.1, HIF-2a block 89.1, KKLEB cytotox -90.3, TRPM1 prom inh 97.3, CF NFkB inh 68.5 (no result: CHOP inhibitor)
CN1CCc2c(sc3c2C(=O)NC(c2ccco2)N3)C1 (stereo unspecified)	none
Cc1ccc(CNS(=O)(=O)c2ccc(-n3cccn3)cc2)cc1	none (no result: CHOP inhibitor, TRPM1 prom inh)
COc1ccc(C(=O)CSc2nnc(-c3ccc(C)cc3)o2)cc1	none
CC1=CC(=O)C(Sc2ccc(C)cc2)=CC1=O	Peg3 prom inh 60, CF NFkB inh 80 (no result: CHOP inhibitor, TRPM1 prom inh)
CCCCCCCCCCCCC/C=C/C(O)C(N)CO (stereo unspecified)	none (no result: Peg3 prom inh, HIF-2a block, KKLEB cytotox, TRPM1 prom inh, CF NFkB inh)
Cc1[nH]n(-c2ccccc2)c(=O)c1N=Nc1cccc(C(=O)O)c1	Peg3 prom inh 64, HIF-2a block 64, TRPM1 prom inh inconclusive (no result: CHOP inhibitor)
O=S(=O)(Nc1nc2ccccc2nc1Nc1cccc(S(=O)(=O)N2CCCCC2)c1)c1ccccc1	Peg3 prom inh 69, CHOP inhibitor 75, KKLEB cytotox -61, CF NFkB inh 65
CCOc1cc(/C=C2/NC(=O)N(CC(=O)Nc3cccc(C)c3)C2=O)ccc1OC	CHOP inhibitor 90.4
CCOc1ccc2nc(N3C(=O)/C(=C/c4ccc(Cl)cc4)NC3=S)sc2c1	CHOP inhibitor 105
CN1CCN(Cc2nc3ccccc3c(=O)n2Cc2nc(-c3cccc([N+](=O)[O-])c3)cs2)CC1	Peg3 prom inh 50
Cc1ccc(/C=C/C(=O)C2C(=O)c3ccccc3C2=O)cc1	CHOP inhibitor 95.2
CCc1ccc(N=C2NC(=O)/C(=C/c3cc(OC)c(O)c(OC)c3)S2)cc1	none (no result: CHOP inhibitor)
CCCCn1c(=O)c2c(nc3n2CCCN3Cc2ccccc2)n(C)c1=O	none (no result: CHOP inhibitor)
COc1ccc(C)cc1Nc1n[n+](C)c(-c2c3ccccc3cc3ccccc23)s1	none (no result: CHOP inhibitor)
O=C(Nc1c(F)cccc1F)C1CCN(C(=O)c2cccs2)CC1	none (no result: CHOP inhibitor)
O=c1c2cccnc2[nH]c(=S)n1CCCN1CCN(c2ccccc2F)CC1	CHOP inhibitor 89
O=[N+]([O-])c1cnc(Sc2ccncn2)c([N+](=O)[O-])c1	Peg3 prom inh 113 (no result: CHOP inhibitor, TRPM1 prom inh)
O=C(C1CCC1)N1CCc2cc(S(=O)(=O)NCCN3CCN(c4ccccc4F)CC3)ccc21	CHOP inhibitor 74.1
Cn1c(-c2nonc2N)nc2ccccc21	none (no result: CHOP inhibitor)
CCC(C)Sc1ccc([C@@H]2[C@@H]3C(=O)N(CC)C(=O)[C@@H]3[C@]3(C(=O)OC)CCCCN23)cc1 (stereo partly specified)	none (no result: CHOP inhibitor)
O=C1c2cccc3c([N+](=O)[O-])ccc(c23)C(=O)N1CCc1ccccn1	Peg3 prom inh 92
S=C1SCN(Cc2ccccc2)CN1Cc1ccccc1	none (no result: CHOP inhibitor)
COc1cc(C(=O)Nc2ccc(Cl)c(C(F)(F)F)c2)cc(OC)c1OC	none
Cc1c(OC(C)C(=O)NCc2ccncc2)ccc2c3c(c(=O)oc12)CCCC3 (stereo unspecified)	none (no result: CHOP inhibitor)
Cc1cccc(N2CCN(C(=O)COc3cccc4c3OC(C)(C)C4)CC2)c1C	CHOP inhibitor 78.9
CCc1nc(-c2ccc(-c3ccc(OC)cc3)nc2OC)no1	CHOP inhibitor 77
CCc1nc2sc3c(c2c(=O)o1)CCCC3	none
COCc1cn(CC(C)n2c(=O)c3ccccc3n2Cc2cc(C(C)C)no2)nn1 (stereo unspecified)	none (no result: Peg3 prom inh, CHOP inhibitor, KKLEB cytotox, TRPM1 prom inh, CF NFkB inh)
COC(=O)c1cc(Cl)c(NC(=O)c2ccc(C(C)(C)C)cc2)cc1OC	CHOP inhibitor 89
Cn1nc(C(C)(C)C)cc1C(=O)NN1CCOCC1	none (no result: CHOP inhibitor)
CC(c1ccccn1)N(C)C(=O)c1ccc2nc(Cc3ccccc3F)oc2c1 (stereo unspecified)	none (no result: CHOP inhibitor)
CCS(=O)(=O)c1ccc(N=Nc2ccc(O)c3ncccc23)c(OC)c1	TRPM1 prom inh 66
COCCN(C(=O)c1snc(C(N)=O)c1N)C(C(=O)NC1CCCCC1)c1ccc(F)cc1 (stereo unspecified)	none (no result: CHOP inhibitor)
Cc1cc(Nc2ccccc2Cl)nc(-c2ccccc2O)n1	none (no result: CHOP inhibitor)
Cc1ccc(C(C(=O)NC2CCCC2)N(Cc2ccccc2)C(=O)c2csnn2)o1 (stereo unspecified)	none (no result: CHOP inhibitor)
Cn1c(SCC(=O)n2c3c(c4ccccc42)CCCC3)nnc1-c1ccccc1	none
CCC(C)(C(=O)NC1CCCC1)N(C(C)=O)c1ccc(C)cc1 (stereo unspecified)	none
CCCCCc1c(C)nc(N2CCc3ccccc32)[nH]c1=O	CHOP inhibitor 73
CCCCOC1(c2ccccc2)OC(=O)c2ccccc21 (stereo unspecified)	CHOP inhibitor 81
CCOC(=O)N1CCN(C(=O)c2cc3cc(OC)c(OC)cc3[nH]2)CC1	none (no result: CHOP inhibitor)
CCC(C)[C@H]1CNC(=S)N1CCC12CC3CC(CC(C3)C1)C2 (stereo partly specified)	CHOP inhibitor 80
O=S(=O)(c1ccc(Br)s1)N1CCN(CCc2ccccc2)CC1	none (no result: CHOP inhibitor)
O=C(Cn1c2ccccc2c(=O)c2ccccc21)Nc1cccc(F)c1	CHOP inhibitor 76.7
CCNc1sc(C(=O)c2cccs2)c(N)c1-c1nc2ccccc2s1	CHOP inhibitor 78
CCCn1cnnc1CNC(=O)[C@H]1O[C@@H](n2cnc3c(N)ncnc32)[C@H](O)[C@@H]1O	none (no result: CHOP inhibitor, TRPM1 prom inh)
N/C(=N\N=Cc1ccc2c(c1)OCO2)NN=Cc1ccc2c(c1)OCO2	TRPM1 prom inh 66 (no result: CHOP inhibitor)
Cc1cc(N(C)C(=O)c2ccc3c(c2)S(=O)(=O)c2cc(Cl)ccc2C3=O)c(C(F)(F)F)o1	none (no result: CHOP inhibitor)
CCN(CC)CCNC(=O)CCc1c(C)nc2c(c(C)nn2-c2ccc(C)c(C)c2)c1C	Peg3 prom inh 82 (no result: CHOP inhibitor)
